# Results taken from PubChem BioAssay (Tox21).
# Results filed as inconclusive are left out. Where a call stands in place of a potency, no number is given. The source made the active and inactive calls. Unless noted, calls come from the whole dose curve; as a rule, active = well fitted curve in the direction sought with a large enough effect in the repeat runs; inconclusive = weak or mixed curves; inactive = no such curve, though single readings can be large; an effect the other way counts as inactive or inconclusive.
# Target: Nuclear receptor subfamily 1 group I member 3 (Homo sapiens) (UniProt Q14994)
# Sequence (Q14994 whole entry, looked up): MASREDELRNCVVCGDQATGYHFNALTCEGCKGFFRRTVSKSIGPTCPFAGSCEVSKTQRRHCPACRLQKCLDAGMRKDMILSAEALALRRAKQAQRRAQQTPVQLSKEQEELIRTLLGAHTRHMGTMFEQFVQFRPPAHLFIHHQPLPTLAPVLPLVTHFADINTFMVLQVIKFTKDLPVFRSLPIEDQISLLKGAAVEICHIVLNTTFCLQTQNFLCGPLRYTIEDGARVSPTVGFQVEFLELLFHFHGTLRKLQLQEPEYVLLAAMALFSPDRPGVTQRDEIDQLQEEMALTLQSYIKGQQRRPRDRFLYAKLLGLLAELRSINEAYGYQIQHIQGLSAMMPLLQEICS
# Assay: qHTS assay to identify small molecule antagonists of the constitutive androstane receptor (CAR) signaling pathway (AID 1224838);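 note: HepG2 cells stably expressing hCAR with CYP2B6 luciferase reporter stimulated by CITCO; nearly all actives have a fitted effect of over 40% in size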
# Settings: HepG2-CYP2B6-hCAR luciferase, CITCO-stimulated, 24 h; series mostly up to 92.4 µM; activity, negative = inhibition: at the top concentration
# Outline: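 Reporter luminescence was quantified after 24 h exposure of hCAR/CYP2B6-2.2kb double-stable HepG2 cells to compounds at 15 concentrations in the presence of 50 nM CITCO final.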
Compound,outcome,"activity, negative = inhibition"
CC(C)(C#N)c1cc(Cn2cncn2)cc(C(C)(C)C#N)c1,inactive,
O=C1C(c2[nH]c3ccccc3c2O)=Nc2ccccc21,inactive,
C=Cc1ccc(C)cc1,inactive,
CC(=O)OC1CC(C)OC(C)O1 (centres undefined),inactive,
CCCCCCCCCCCCCCCCO,inactive,
CCOCC(=O)O,inactive,
N#Cc1ccccc1,inactive,
CC(C)OC(=O)COc1ccc(Cl)cc1Cl,inactive,
CCCCOC(=O)c1ccc(N)cc1,inactive,
O=C(O)c1ccc(C(=O)O)c(C(=O)O)c1,inactive,
COc1ccc([N+](=O)[O-])cc1N,inactive,
O=[N+]([O-])c1ccc2nc[nH]c2c1,inactive,
CCNC(=S)NCC,inactive,
COc1cc(OC)c(C(=O)CCCN2CCCC2)c(OC)c1,,-5.36% (inactive)
C=CC(=O)OCCC(=O)O,inactive,
CCO[Si](CCCN)(OCC)OCC,inactive,
O=C(OCC1CCC2OC2C1)C1CCC2OC2C1 (centres undefined),inactive,
COc1ccc(C)cc1N,inactive,
CSc1ccc(Cl)cc1,inactive,
OCc1cccc(Oc2ccccc2)c1,inactive,
CC(C)CCCCCCCOC(=O)CCCCC(=O)OCCCCCCCC(C)C,,4.45% (inactive)
COCCCN,inactive,
CCCCC(C=O)CC (centres undefined),inactive,
C=C(C)CNCC,,-2.24% (inactive)
CC(C)(C)c1cc(Cc2cc(C(C)(C)C)c(O)c(C(C)(C)C)c2)cc(C(C)(C)C)c1O,inactive,
CC(C)=CCl,,-4.31% (inactive)

# Target: Nuclear receptor subfamily 1 group I member 3 (Homo sapiens) (UniProt Q14994)
# Assay: qHTS assay to identify small molecule agonists of the constitutive androstane receptor (CAR) signaling pathway (AID 1224839); note: nearly all actives have a fitted effect of over 15% in size; note: potency is the fitted concentration of half-maximal effect;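 for activation: HepG2 cells stably carrying human CAR and a CYP2B6 luciferase reporter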
# Settings: HepG2 hCAR CYP2B6-luciferase, agonist mode, 24 h; series mostly up to 92.4 µM; activation: at the top concentration
# Outline: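 Cells were plated and incubated 4 hrs, then dosed with compounds at 15 concentrations. PK11195 was added to 0.75 uM final. After 24 hrs at 37 C, luciferase luminescence was measured.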
Compound,Potency,activation
CC(C)(C#N)c1cc(Cn2cncn2)cc(C(C)(C)C#N)c1,inactive,
O=C1C(c2[nH]c3ccccc3c2O)=Nc2ccccc21,,0.361% (inactive)
C=Cc1ccc(C)cc1,inactive,
CC(=O)OC1CC(C)OC(C)O1 (centres undefined),inactive,
CCCCCCCCCCCCCCCCO,inactive,
CCOCC(=O)O,inactive,
N#Cc1ccccc1,inactive,
CC(C)OC(=O)COc1ccc(Cl)cc1Cl,inactive,
CCCCOC(=O)c1ccc(N)cc1,23.7 µM (active),
O=C(O)c1ccc(C(=O)O)c(C(=O)O)c1,inactive,
COc1ccc([N+](=O)[O-])cc1N,inactive,
O=[N+]([O-])c1ccc2nc[nH]c2c1,inactive,
CCNC(=S)NCC,inactive,
COc1cc(OC)c(C(=O)CCCN2CCCC2)c(OC)c1,inactive,
C=CC(=O)OCCC(=O)O,,15% (inactive)
CCO[Si](CCCN)(OCC)OCC,inactive,
O=C(OCC1CCC2OC2C1)C1CCC2OC2C1 (centres undefined),inactive,
CSc1ccc(Cl)cc1,inactive,
OCc1cccc(Oc2ccccc2)c1,,11.9% (inactive)
CC(C)CCCCCCCOC(=O)CCCCC(=O)OCCCCCCCC(C)C,inactive,
COCCCN,inactive,
CCCCC(C=O)CC (centres undefined),inactive,
CC(C)(C)c1cc(Cc2cc(C(C)(C)C)c(O)c(C(C)(C)C)c2)cc(C(C)(C)C)c1O,inactive,
CC(C)=CCl,inactive,

# Test system: not listed separately
# Assay: qHTS assay to identify small molecule antagonists of the estrogen related receptor signaling pathway with the pleiotropic PPARgamma coactivator (PGC) from Tox21 10K library - cell viability counter screen (AID 1224840; active = well fitted cell-killing curve with a large enough effect in the repeat runs, not every such curve was filed as active; note: nearly all actives have a fitted effect of over 40% in size)
# Settings: PGC/ERR reporter cells viability, CellTiter-Fluor, 17.5 h; series mostly up to 92.4 µM; viability change, negative = cytotoxic: at the top concentration
# Outline: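 Here the PGC/ERR cells serve as a cytotoxicity control: they are exposed to compounds for 17.5 hours at 37 C, and live-cell signal is quantified using CellTiter-Fluor fluorescence.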
row,Compound,Potency
1,CC(C)(C#N)c1cc(Cn2cncn2)cc(C(C)(C)C#N)c1,inactive
2,O=C1C(c2[nH]c3ccccc3c2O)=Nc2ccccc21,inactive
3,C=Cc1ccc(C)cc1,inactive
4,CCOCC(=O)O,inactive
5,CC(C)OC(=O)COc1ccc(Cl)cc1Cl,inactive
6,CCCCOC(=O)c1ccc(N)cc1,inactive
7,O=C(O)c1ccc(C(=O)O)c(C(=O)O)c1,inactive
8,C[C@]12CC[C@@H]3c4ccc(O)cc4CC[C@H]3[C@@H]1C[C@@H](O)[C@@H]2O,inactive
9,COc1ccc([N+](=O)[O-])cc1N,inactive
10,COc1cc(OC)c(C(=O)CCCN2CCCC2)c(OC)c1,inactive
11,CC(C)c1cccc(C(C)C)c1,inactive
12,CCO[Si](CCCN)(OCC)OCC,inactive
13,C=CC[N+](C)(C)CC=C,inactive
14,OCc1cccc(Oc2ccccc2)c1,inactive
15,O=C1CCCC1,inactive
16,CC(C)CCCCCCCOC(=O)CCCCC(=O)OCCCCCCCC(C)C,inactive
17,CCCCCCC=O,inactive
18,CC1(C)CC(N)CC(C)(CN)C1 (centres undefined),inactive
19,COc1ccccc1OCC(O)CO (centres undefined),inactive
20,C=C(C)CNCC,inactive
21,CC(C)(C)c1cc(Cc2cc(C(C)(C)C)c(O)c(C(C)(C)C)c2)cc(C(C)(C)C)c1O,inactive

# Test system: not listed separately
# Assay: qHTS assay to identify small molecule antagonists of the estrogen related receptor signaling pathway with the pleiotropic PPARgamma coactivator (PGC) from Tox21 10K library (AID 1224841; call rule not given here; note: actives are mostly falling curves and most rising ones were filed inactive; nearly all actives have a fitted effect of over 50% in size)
# Settings: PGC/ERR reporter cell line, ONE-Glo luciferase, 18 h; series mostly up to 92.4 µM; activity, negative = inhibition: at the top concentration
# Outline: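 Each well held 2,000 PGC/ERR cells, pre-incubated six hours (37 C, 5% CO2). Test substances in DMSO were added by pin tool and left for 18 h at 37 C before luciferase detection by One-Glo.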
Compound,Potency,"activity, negative = inhibition"
Cc1ccc(S(=O)(=O)N=C=O)cc1,inactive,
CC(C)(C#N)c1cc(Cn2cncn2)cc(C(C)(C)C#N)c1,inactive,
O=C1C(c2[nH]c3ccccc3c2O)=Nc2ccccc21,inactive,
CC(=O)OC1CC(C)OC(C)O1 (centres undefined),,3.94% (inactive)
CCOCC(=O)O,inactive,
N#Cc1ccccc1,inactive,
O=C(O)c1ccc(C(=O)O)c(C(=O)O)c1,inactive,
CC(C)c1cccc(C(C)C)c1,inactive,
C=CC(=O)OCCC(=O)O,inactive,
CCO[Si](CCCN)(OCC)OCC,,1.42% (inactive)
O=C1CCCC1,inactive,
C=C(C)CNCC,inactive,

# Test system: not listed separately
# Assay: qHTS assay to identify small molecule agonists of the estrogen related receptor signaling pathway with the pleiotropic PPARgamma coactivator (PGC) from Tox21 10K library (AID 1224842); note: nearly all actives have a fitted effect of over 15% in size
# Settings: PGC/ERR reporter cell line, luciferase ONE-Glo, 18 h; series mostly up to 92.4 µM; activation: at the top concentration
# Outline: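 PGC/ERR reporter cell line, 2,000 cells per well, incubated 6 h at 37 C before 23 nL compound in DMSO was added. After 18 h at 37 C, One-Glo luminescence read following 30 min at room temperature.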
row,Compound,outcome
1,Cc1ccc(S(=O)(=O)N=C=O)cc1,inactive
2,CC(C)(C#N)c1cc(Cn2cncn2)cc(C(C)(C)C#N)c1,inactive
3,O=C1C(c2[nH]c3ccccc3c2O)=Nc2ccccc21,inactive
4,CC(=O)OC1CC(C)OC(C)O1 (centres undefined),inactive
5,CCOCC(=O)O,inactive
6,N#Cc1ccccc1,inactive
7,O=C(O)c1ccc(C(=O)O)c(C(=O)O)c1,inactive
8,CC(C)c1cccc(C(C)C)c1,inactive
9,CCO[Si](CCCN)(OCC)OCC,inactive
10,O=C1CCCC1,inactive
11,C=C(C)CNCC,inactive
